High-throughput results as filed in PubChem.
Mcl1-Bid inh: Mcl-1/Bid interaction inhibition; Q07820; TR-FRET Mcl-1/Bid-Dy647 peptide binding, 1536-well; inhibition, % at 21.7 µM; 220,000 tested, 0.97% active;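 active = compounds that cut the binding signal by more than half at the single screening dose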;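 also: His-tagged Mcl-1 with europium anti-His antibody binding Bid BH3 peptide; 0% = Mcl-1 plus peptide wells and 100% = peptide-only wells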
p47phox inh: p47phox (human) inhibition. P14598. p47phox/p22phox peptide binding, fluorescence polarization, 2 h. inhibition, % at 24.7 µM. 220,000 tested, 0.53% active;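 also: 0% = p47phox with labelled peptide and 100% = labelled peptide alone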
Mcl1 Noxa PPI: Mcl-1/Noxa interaction inhibition | AID 1022 | TR-FRET Mcl-1/Noxa peptide binding, 2 h | 220,000 tested, 1.5% active | inhibition, % at 21.7 µM;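 active = compounds that cut the protein-peptide binding signal by more than 50% relative to plate controls in a single-dose test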;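 also: His-tagged Mcl-1 with rhodamine Noxa BH3 peptide and terbium anti-His antibody; 0% = Mcl-1 plus Noxa peptide wells and 100% = peptide-only wells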
14-3-3 Bad PPI: disrupts binding of bovine 14-3-3 zeta to phospho-Bad peptide; TR-FRET 14-3-3zeta/Dy647-pBad peptide displacement, 1 h; inhibition, % at 21.7 µM; 220,000 tested, 0.71% active; P63103;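 active = inhibition above about 70%, limit read from the data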;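 also: 0% = full 14-3-3 plus peptide FRET controls and 100% = background without 14-3-3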
eIF4E 4G PPI: eIF4E/eIF4G interaction inhibition in translation initiation | AID 782 | TR-FRET eIF4E-eIF4GI(517-606) binding, 2 h | 220,000 tested, 0.37% active | inhibition, % at 21.7 µM;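 also: 0% = full FRET control wells and 100% = background wells lacking eIF4GI fragment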
Target sequence (P63073 whole entry, looked up, the tested form may be a part): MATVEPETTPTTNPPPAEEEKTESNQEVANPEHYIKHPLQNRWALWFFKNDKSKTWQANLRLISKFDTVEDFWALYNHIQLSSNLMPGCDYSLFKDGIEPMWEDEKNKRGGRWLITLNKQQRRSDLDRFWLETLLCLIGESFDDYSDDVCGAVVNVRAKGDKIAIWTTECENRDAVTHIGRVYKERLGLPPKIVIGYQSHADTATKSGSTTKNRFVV
Target sequence (Q04637 whole entry, looked up, the tested form may be a part): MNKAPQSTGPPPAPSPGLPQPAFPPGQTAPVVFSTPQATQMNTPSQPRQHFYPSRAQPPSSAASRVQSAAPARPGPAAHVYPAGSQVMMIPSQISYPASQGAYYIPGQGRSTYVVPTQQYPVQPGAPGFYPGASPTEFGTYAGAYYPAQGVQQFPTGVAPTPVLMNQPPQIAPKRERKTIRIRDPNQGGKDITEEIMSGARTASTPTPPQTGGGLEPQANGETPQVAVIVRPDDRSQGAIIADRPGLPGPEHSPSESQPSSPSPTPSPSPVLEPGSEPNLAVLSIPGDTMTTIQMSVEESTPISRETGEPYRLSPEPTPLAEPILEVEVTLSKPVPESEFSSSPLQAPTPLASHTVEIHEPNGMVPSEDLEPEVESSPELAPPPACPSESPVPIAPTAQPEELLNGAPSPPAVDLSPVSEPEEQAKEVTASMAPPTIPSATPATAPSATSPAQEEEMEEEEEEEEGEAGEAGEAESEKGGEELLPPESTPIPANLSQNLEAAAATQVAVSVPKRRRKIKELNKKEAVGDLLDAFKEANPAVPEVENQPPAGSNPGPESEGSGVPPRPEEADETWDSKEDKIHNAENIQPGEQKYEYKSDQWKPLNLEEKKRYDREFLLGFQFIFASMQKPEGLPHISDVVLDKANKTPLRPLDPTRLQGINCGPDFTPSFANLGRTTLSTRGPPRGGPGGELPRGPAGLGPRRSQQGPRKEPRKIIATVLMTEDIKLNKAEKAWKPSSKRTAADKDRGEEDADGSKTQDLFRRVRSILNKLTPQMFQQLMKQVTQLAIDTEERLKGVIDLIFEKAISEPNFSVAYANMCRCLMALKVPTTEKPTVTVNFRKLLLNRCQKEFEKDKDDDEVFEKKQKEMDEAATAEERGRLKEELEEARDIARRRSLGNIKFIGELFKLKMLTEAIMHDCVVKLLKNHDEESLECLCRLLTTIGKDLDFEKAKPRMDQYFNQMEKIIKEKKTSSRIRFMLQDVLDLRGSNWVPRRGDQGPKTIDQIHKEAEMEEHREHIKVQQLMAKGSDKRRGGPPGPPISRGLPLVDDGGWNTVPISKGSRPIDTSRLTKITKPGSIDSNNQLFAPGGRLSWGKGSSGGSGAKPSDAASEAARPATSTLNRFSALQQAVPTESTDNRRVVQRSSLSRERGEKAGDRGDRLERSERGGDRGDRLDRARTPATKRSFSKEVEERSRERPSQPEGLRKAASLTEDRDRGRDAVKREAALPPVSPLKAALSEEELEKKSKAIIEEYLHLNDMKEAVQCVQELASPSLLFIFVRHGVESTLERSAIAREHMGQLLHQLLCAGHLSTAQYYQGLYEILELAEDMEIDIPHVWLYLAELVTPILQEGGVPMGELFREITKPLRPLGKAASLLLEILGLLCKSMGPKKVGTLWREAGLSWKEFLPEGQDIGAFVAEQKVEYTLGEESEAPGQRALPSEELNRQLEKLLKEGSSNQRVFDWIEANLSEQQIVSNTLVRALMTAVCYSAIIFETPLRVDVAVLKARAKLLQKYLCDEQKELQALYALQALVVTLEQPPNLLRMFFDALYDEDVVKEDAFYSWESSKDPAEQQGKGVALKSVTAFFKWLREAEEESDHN
Bim-Mcl-1: disrupts Bim peptide binding to human Mcl-1. Q07820. Bead-based flow cytometry, Bim peptide-Mcl-1 binding. inhibition, % at 10 µM. 190,000 tested, 0.1% active. AID 1009; in the data active = inhibition above about 40%;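 also: 0% = no compound tracer wells and 100% = peptide blocker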
The depositor's hits bear a star; / = no result given; [ ] = remark or other dose. Most compounds without a hit are left out; they make up all but 3.4% or so of the library.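 The calls were made as follows, unless noted: active = inhibition above about 30% (limit read from the data); inactive = the rest.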

SMILES	Mcl1-Bid inh	p47phox inh	Mcl1 Noxa PPI	14-3-3 Bad PPI	eIF4E 4G PPI	Bim-Mcl-1
O=C1NC(=O)C(CCc2ccncc2)(CCc2ccncc2)C(=O)N1Cc1ccccc1	-13	-12	9	-9	87*	0
COc1cccc(N2C(=O)NC(=O)/C(=C/c3ccc4c(c3)Cc3ccccc3-4)C2=O)c1	9	-35	41	25	5	0
CN1CCC(N(C)c2nc(-c3ccccc3)nc3ccccc23)CC1	5	-22	52*	-2	0	0
CC(=NCc1ccco1)c1c(O)n(-c2ccccc2C)c(=O)[nH]c1=O	-41	-3	11	1	-3	/
CSc1ccc(C(c2c(O)c3ccccc3oc2=O)c2c(C)n(C)n(-c3ccccc3)c2=O)cc1 (stereo not given)	-25	-12	3	-21	-4	0
COc1ccc(OCC(=O)N2CCN(C(C)C)CC2)cc1	53*	3	6	64	-1	-1
Cc1ccc2c(c1)C1CN(C)CCC1N2C(=O)Nc1cccc(Cl)c1 (stereo not given)	3	0	99*	3	-4	37
O=C(Cc1ccccc1)OCn1nnc2ccccc2c1=O	13	6	-3	18	59*[fluorescence artefact?]	-5
COC(=O)C1=Nc2ccccc2/C1=C\c1c(O)n(-c2ccc(Br)cc2)c(=O)[nH]c1=O	-31	-48	77*	25	9	0
C=C1C(O)(c2ccccc2)C2CC[N+]1(C)CC2 (stereo not given)	-21	-1	4	-3	3	1
CC(=O)c1ccc2c(c1)C1C(Cl)C(Sc3ccccc3[N+](=O)[O-])CC1C(C(=O)O)N2 (stereo not given)	42	17	110*	-3	15	-14
CCCCC(CC)COCCCN=Cc1c(O)[nH]c(=S)[nH]c1=O (stereo not given)	-116	-90	5	-1	7	/
COC(=O)C1C2c3ccccc3OC1(C)N=c1s/c(=C/c3cnn(C)c3C)c(=O)n12 (stereo not given)	-8	-15	9	-2	1	64*
O=c1c2ccccc2nc(C[n+]2ccccc2)n1-c1cccc(C(F)(F)F)c1	4	3	16	8	-1	5
Cc1ccc2c(c1)C1CN(C)CCC1N2C(=S)Nc1cccnc1 (stereo not given)	-15	-1	1	-11	0	1
CN(C)C(Cc1ccccc1)C(=O)c1cccs1 (stereo not given)	-25	-9	18	0	-3	48*
Cc1ccc(N2C(=O)NC(=O)/C(=C/c3cnc(-c4ccccc4)nc3)C2=O)cc1C	20	-1	75*	17	10	-1
CCOC(=O)C1=C(N)Oc2cc(C)oc(=O)c2C12C(=O)N1c3c(cccc32)C(C)CC1(C)C (stereo not given)	-32	-6	2	70*	-12	-1
Cc1ccc(/C=C2\C(=O)NC(=S)N(c3ccc(F)cc3)C2=O)s1	-24	-5	29	-12	3	0
COc1c(C)cc(C(=O)C2CCCN(Cc3cccc(C)n3)C2)cc1C (stereo not given)	-18	-1	10	-6	-1	-1
Cc1cc(N2C(=O)C3CCCN3C2c2sccc2C)no1 (stereo not given)	-26	3	0	3	3	-6
O=C(Cc1ccc([N+](=O)[O-])cc1)N1CCN(Cc2ccc3c(c2)OCO3)CC1	4	-2	17	0	6	/
COc1ccc(N2C(=O)NC(=O)/C(=C\c3ccc([N+](=O)[O-])s3)C2=O)cc1	-15	-108	51*	5	5	1
O=[N+]([O-])c1cc(S(=O)(=O)c2ccc(O)c([N+](=O)[O-])c2)ccc1O	-70	-16	85*	0	8	0
CC(C)[N+](C)(CCC(C(N)=O)(c1ccccc1)c1ccccc1)C(C)C	-12	-5	-23	2	6	0
SMILES	Mcl1-Bid inh	p47phox inh	Mcl1 Noxa PPI	14-3-3 Bad PPI	eIF4E 4G PPI	Bim-Mcl-1
COc1cccc(N2C(=O)NC(=O)/C(=C/c3ccc([N+](=O)[O-])s3)C2=O)c1	-59	-100	61*	7	9	/
CC(C)(C)C(O)C(Oc1ccc(Cl)cc1)n1cncn1 (stereo not given)	76*	-3	2	0	9	-2
Nc1ccc2c(c1)Cc1ccccc1-2	-51	-1	54*	1	4	0
Cc1ccccc1NC(=O)c1cc(-c2ccccc2)n(CCCN2CCOCC2)c1C	63*	-9	4	-8	-3	/
Cc1cccc(N2C(=O)NC(=O)/C(=C\c3cnc(-c4ccccc4)nc3)C2=O)c1	9	-11	41	-15	11	1
Fc1ccc2c(c1)nnn2C1CCN(Cc2c(Cl)cccc2Cl)CC1	-8	-15	4	-8	2	-5
O=c1c2ccccc2nc(-c2ccco2)n1-c1cccnc1	-20	0	97*	9	2	-6
COc1ccccc1N1C(=O)NC(=O)/C(=C/c2ccc([N+](=O)[O-])s2)C1=O	-25	-70	45	11	3	/
O=c1[nH]c(=S)[nH]c(O)c1N=Nc1ccc(S(=O)(=O)N2CCc3ccccc32)cc1	-35	-14	56*	-2	5	-5
Cc1nn(Cc2ccccc2)c(C)c1C(=O)OCC(=O)Nc1cc(S(C)(=O)=O)ccc1Cl	-9	0	-7	6	4	-8
O=c1cccc2n1CC1CC2CN(C(c2ccccc2)c2sc3ncnn3c2O)C1 (stereo not given)	-14	9	8	4	4	0
NC(=O)c1ccc(C(=O)Nc2ccc([As](=O)(O)O)cc2)cc1	3	0	6	1	90*	/
CSc1nnc(C2CCNCC2)n1C	4	-5	25	87*	6	0
COc1ccc(CCNCc2ccccn2)cc1OC	14	-1	7	75*	4	-2
CC(C)OP(=O)(OC(C)C)C(O)c1ccccc1F (stereo not given)	-2	-7	9	0	-1	-1
COc1ccc(N2C(=O)/C(=C/c3cccs3)C(=O)NC2=S)cc1	44	-3	62*	12	-7	/
O=c1c2ccccc2nc(/C=C/c2ccc(O)cc2)n1-c1cccc(O)c1	-18	-13	2	-1	-1	0
Fc1ccc2c(c1)nnn2C1CCN(Cc2nnnn2C2CCCCC2)CC1	-10	-9	9	80*	-1	-2
Cc1ccccc1N1C(=O)CC(=O)N(c2ccccc2C)C1=O	-49	-6	0	8	-1	-6
CCN1C(=O)CC(c2cccnc2)=Nc2ccccc21	-20	1	-2	-2	3	1
O=c1[nH]c(=S)[nH]c(O)c1N=Nc1ccc(SC(F)F)cc1	-25	-24	47	4	0	/
c1ccc(-c2ccc(-c3n(-c4ccccn4)c4ccccc4[n+]3-c3ccccn3)cc2)cc1	16	34*	87*	12	-7	-1
O=C1NC(=O)N(c2ccccc2)C(=O)/C1=C\c1ccc2c3c(cccc13)CC2	12	-34	81*	37	11	-4
